# In PubChem BioAssay (NCATS):
# A number with no mark means an inactive call. Records with an inconclusive call do not appear. Where a call stands in place of a potency, no number is given. Calls of active or inactive are those of the source. Unless noted, calls come from the whole dose curve; as a rule, active = well fitted curve in the direction sought with a large enough effect; inconclusive = small, poorly fitted or top-dose-only effect, or another doubt; inactive = no such curve, though single readings can be large; an effect the other way counts as inactive or inconclusive.
# How the values were obtained:
# [1] = P-glycoprotein substrates identified in KB-3-1 adenocarcinoma cell line, qHTS therapeutic library screen (AID 1346986);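 note: potency is the fitted concentration of half-maximal effect; potency is for cytotoxicity meaning loss of cell viability; nearly all actives have a fitted effect of over 60% in size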
# Method in brief: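 In 1536-well format, 500 cells/well received pinned compound titrations and were incubated 72 h, 5% CO2. Viability was read by CellTiter-Glo; cytotoxic if AC50 < 10 uM and efficacy >50%.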
# [2] = Primary qHTS for inhibitors of nuclear receptor binding SET domain protein 2 (NSD2) in an isogenic RCH-ACV NSD2 p.E1099K mutant (9B) (AID 1645876); note: potency is the fitted concentration of half-maximal effect; nearly all actives have a fitted effect of over 70% in size
# [3] = Primary qHTS for inhibitors of nuclear receptor binding SET domain protein 2 (NSD2) in an RCH-ACV wild type WT cells (2C) (AID 1645877); note: potency is the fitted concentration of half-maximal effect; nearly all actives have a fitted effect of over 70% in size
# [4] = target: Glutathione peroxidase 1 (Homo sapiens) (UniProt P07203); assay: Primary qHTS Assay for Inhibitors of Recombinant Selenoprotein Glutathione Peroxidase 1 (GPX1) (AID 1845191); note: nearly all actives have a fitted effect of over 65% in size
# Method in brief: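 GR-coupled readout: NADPH consumption tracked by fluorescence, ex 340/em 450 nm, at t=0 and after 15 min at RT. Final mix 10 nM GPX1, 1 mM GSH, 0.5 mM CHP, 0.5 mM NADPH, 100 nM GR, 0.01% BSA, following 30 min enzyme–compound preincubation.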
# [5] = target: Calcium and integrin-binding protein 1 (Homo sapiens) (UniProt Q99828); assay: Primary qHTS for Identification of Calcium Integrin Binding Protein 1 (CIB1) Competitor (AID 1508620);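 note: GST tagged CIB1 binding a fluorescein labelled alphaIIb integrin peptide tracer; top concentration of the series differs between compounds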
# Method in brief: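 Fluorescence polarization competition: GST-tagged CIB1 (1 uM final) preincubated with compound 15 min at room temperature, then FITC-labelled alphaIIb peptide (100 nM final) added. After 15 min at room temperature, polarization read at Ex 480/Em 540.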
# [6] = target: Phospholipid hydroperoxide glutathione peroxidase GPX4 (Homo sapiens) (UniProt P36969); assay: Primary qHTS Assay for Inhibitors of Recombinant Selenoprotein Glutathione Peroxidase 4 (GPX4) (AID 1845192); note: nearly all actives have a fitted effect of over 65% in size
# Method in brief: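 Steps: GPX4 plus compound, 30 min RT; add GR/GSH/NADPH master mix; start with cumene hydroperoxide; read 340/450 nm fluorescence at 0 and 15 min. Finals were 200 nM GPX4, 1 mM GSH, 0.5 mM CHP, 0.5 mM NADPH, 100 nM GR.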
# [7] = target: Luciferin 4-monooxygenase (Photinus pyralis) (UniProt P08659); assay: Primary firefly luciferase (FLuc) qHTS assay for identification of artifact compounds. (AID 1845220); conditions: outcome: dose series up to 54.1 µM unless noted; note: nearly all actives have a fitted effect of over 60% in size
# Method in brief: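 Titrated compounds were incubated 15 min at RT, protected from light, with luciferin and ATP at 10 uM; reaction started with 10 nM FLuc, luminescence imaged at 5 min, and concentration-response fitted by Hill equation.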
# [8] = Primary fluorescence-based thiol-reactive (MSTI) qHTS assay for identification of artifact compounds. (AID 1845221);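 note: thiol-reactive compounds lower the probe fluorescence signal; nearly all actives have a fitted effect of over 65% in size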
# Method in brief: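 First, 4 uM MSTI in 2% DMSO/PBS pH 7.4 was dispensed; next, compounds were added; then plates sat 1 h at room temperature without light. Finally, emission at 598 nm was recorded.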
# [9] = tested on: Nanoluciferase (engineered Oplophorus gracilirostris luciferase); assay: Primary Nanoluciferase (NLuc) qHTS assay for identification of artifact compounds. (AID 1845222);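 note: NLuc secreted into diluted conditioned medium of S16 cells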
# Method in brief: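 qHTS format, against NLuc in S16 cell-conditioned medium. Nano-Glo substrate 1:100 was added after 15 min at room temperature. Luminescence was taken after a further 5 min.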
# [10] = Primary redox qHTS assay for identification of artifact compounds. (AID 1845223)
# Method in brief: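 Redox-cycling detection via DTT (250 uM final) oxidation coupled to Amplex Red (25 uM)/HRP (250 mU/mL) in HBSS. 15 min preincubation plus 30 min after DTT, room temperature. Ex/Em 525/598 nm; 4-parameter Hill fit against DMSO and 10 uM DA3003.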
# [11] = tested on: JEG-3; assay: Primary qHTS to identify gynecologic anti-cancer compounds using libraries of approved drugs and bioactive compounds (AID 1345084); conditions: Gynecologic cancer cell panel viability, ATPlite luminescence, 48 h; series mostly up to 57.5 µM; note: nearly all actives have a fitted effect of over 55% in size
# Method in brief: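 48 h compound exposure at 37 C, 5% CO2; five-point qHTS. ATPlite luminescence readout of cell ATP.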
# [12] = qHTS for Inhibitors of the Functional Ribonucleoprotein Complex (vRNP) of Lassa (LASV) Arenavirus: LASV Primary Screen - GLuc reporter signal (AID 1347082; calls by dose curve; tested in HEK293 reporter line; note: nearly all actives have a fitted effect of over 60% in size; note: potency is the fitted concentration of half-maximal effect)
# [13] = qHTS for Inhibitors of the Functional Ribonucleoprotein Complex (vRNP) of Lassa (LASV) Arenavirus: Viability assay - alamar blue signal for LASV Primary Screen (AID 1347083; calls by dose curve; tested in HEK293 reporter line; note: nearly all actives have a fitted effect of over 80% in size; note: potency is the fitted concentration of half-maximal effect)
# Glutathione peroxidase 1 (Homo sapiens), sequence (P07203 whole entry, looked up): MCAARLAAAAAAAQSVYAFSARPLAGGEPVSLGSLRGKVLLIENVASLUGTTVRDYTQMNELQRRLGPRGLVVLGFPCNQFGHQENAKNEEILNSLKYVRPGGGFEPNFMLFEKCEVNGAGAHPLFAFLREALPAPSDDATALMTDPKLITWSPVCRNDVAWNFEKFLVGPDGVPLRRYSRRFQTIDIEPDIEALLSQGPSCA
# Phospholipid hydroperoxide glutathione peroxidase GPX4 (Homo sapiens), sequence (P36969 whole entry, looked up): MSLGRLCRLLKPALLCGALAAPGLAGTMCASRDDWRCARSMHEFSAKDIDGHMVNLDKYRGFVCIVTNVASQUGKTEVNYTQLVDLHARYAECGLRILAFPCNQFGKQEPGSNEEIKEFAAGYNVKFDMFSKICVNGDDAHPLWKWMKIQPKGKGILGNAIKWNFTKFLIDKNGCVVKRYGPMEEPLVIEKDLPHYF
# Calcium and integrin-binding protein 1 (Homo sapiens), sequence (Q99828 whole entry, looked up): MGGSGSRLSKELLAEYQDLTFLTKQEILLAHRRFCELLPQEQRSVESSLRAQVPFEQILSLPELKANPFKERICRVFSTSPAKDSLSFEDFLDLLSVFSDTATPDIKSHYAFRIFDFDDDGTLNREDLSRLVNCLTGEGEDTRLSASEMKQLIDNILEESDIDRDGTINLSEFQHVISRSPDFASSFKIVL
compound,measurement,setting,value
COC[C@@H]1OC(=O)/C(=C\N(C)CCCN(C)C)C2=C(O)C(=O)C3=C([C@@H](OC(C)=O)C[C@@]4(C)[C@@H]3CC[C@@H]4O)[C@@]21C,Potency,[1],13 µM (active)
same,Potency,[2],2.59 µM (active)
same,Potency,[3],2.59 µM (active)
same,Potency,[4],inactive
CC[C@@H](C)[C@H]1C(=O)O[C@H](C(C)C)C(=O)N(C)[C@@H]([C@@H](C)CC)C(=O)O[C@H](C(C)C)C(=O)N(C)[C@@H]([C@H](C)CC)C(=O)O[C@H](C(C)C)C(=O)N1C,Potency,[5],inactive
same,Potency,[2],4.3 µM (active)
same,Potency,[3],1.71 µM (active)
same,Potency,[4],inactive
same,Potency,[6],inactive
same,outcome,[7],inactive [at 25.7 µM]
same,Potency,[8],inactive
same,Potency,[9],inactive
same,Potency,[10],inactive
same,Potency,[11],inactive
COc1cccc2c1C1COC3C4CC(C(=O)O)C(C(C2)N13)N4C (configuration not stated),Potency,[12],inactive
CC(=O)c1ccc[nH]1,Potency,[12],inactive
same,Potency,[13],inactive
CCCCCC(=O)N[C@@H](c1ccccc1)[C@@H](O)C(=O)O[C@H]1C[C@@]2(O)[C@@H](OC(=O)c3ccccc3)C3[C@](C)(C(=O)[C@H](O)C(=C1C)C2(C)C)[C@@H](OC1OCC(O)C(O)C1O)C[C@H]1OC[C@@]31OC(C)=O (some centres not stated),Potency,[12],inactive
same,Potency,[13],inactive
CN(C)c1ccccc1CN1CCCN(Cc2ccccc2N(C)C)C1c1ccncc1,Potency,[12],inactive
same,Potency,[13],inactive
C/C=C(\C)C(=O)N[C@@H](c1ccccc1)[C@@H](O)C(=O)O[C@H]1C[C@@]2(O)[C@@H](OC(=O)c3ccccc3)C3[C@](C)(C(=O)[C@H](O)C(=C1C)C2(C)C)[C@@H](O)C[C@H]1OC[C@@]31OC(C)=O (some centres not stated),Potency,[12],inactive
Oc1ccc([C@@H]2Oc3ccc(O)cc3[C@@H]3CCC[C@@H]32)cc1,Potency,[12],inactive
CCOC(=O)C1=C(C)NC(C)=C(C(=O)OCC)C1c1c(F)c(F)c(F)c(F)c1F,Potency,[12],inactive
COc1ccc(-c2cc(=O)c3c(O)cc(O)c(-c4cc(-c5cc(=O)c6c(O)cc(OC)cc6o5)ccc4OC)c3o2)cc1,Potency,[12],inactive
same,Potency,[13],inactive
CO[C@H]1[C@@H](O)[C@@H](C)O[C@H](O[C@H]2[C@H](Oc3cccc4c(O)c5c(=O)oc6ccc(C)c7c(=O)oc(c34)c5c67)O[C@H](C)[C@H](O)[C@@H]2O)[C@@H]1O,Potency,[12],inactive
CC(=O)O[C@H]1C(=O)[C@@]2(C)C([C@H](OC(=O)c3ccccc3)[C@]3(O)C[C@H](O)C(C)=C1C3(C)C)[C@]1(OC(C)=O)CO[C@@H]1C[C@H]2O (some centres not stated),Potency,[12],inactive
CC(=O)O[C@@]12CO[C@@H]1C[C@H](O)[C@@]1(C)C(=O)[C@H](O)C3=C(C)[C@@H](O)C[C@@](O)([C@@H](OC(=O)c4ccccc4)C12)C3(C)C (some centres not stated),Potency,[12],inactive
CC(C)(O)CC[C@@H](O)[C@](C)(O)[C@H]1CC[C@@]2(O)C3=CC(=O)[C@@H]4C[C@@H](O)[C@@H](O)C[C@]4(C)[C@@H]3CC[C@]12C,Potency,[12],inactive
CNC(=O)Nc1ccc(Cl)c(Cl)c1,Potency,[12],inactive
same,Potency,[13],inactive
C=C1C(=O)O[C@@H]2C[C@@H](C)[C@H]3C=CC(=O)[C@]3(O)C[C@@H]12,Potency,[12],inactive
C=C1C(C)C2C(Cc3ccccc3)NC(=O)C23C(OC(C)=O)C=CC(C)(O)CC(C)CC=CC3C1O (configuration not stated),Potency,[12],inactive
CC(C)c1c(C(=O)Nc2ccccc2)c(-c2ccccc2)c(-c2ccc(F)cc2)n1CC[C@H](O)C[C@@H](O)CC(=O)O,Potency,[12],inactive
same,Potency,[13],inactive
COc1ccc(C2COc3cc(O)ccc3C2)c(OC)c1O (configuration not stated),Potency,[12],inactive
CC(C)c1oc(=O)cc2c1[C@@H](O)[C@H]1OC(=O)[C@@]3(C)CC[C@@H](O)[C@@]2(C)C13 (some centres not stated),Potency,[12],5.62 µM (active)
O=C(O)CCNc1cc(N2CCc3ccccc3CC2)nc(-c2ccccn2)n1,Potency,[12],inactive
same,Potency,[13],inactive
CC1=CC(C)CC(C)OC(=O)CC(c2ccc(O)cc2)NC(=O)C(Cc2c(Br)[nH]c3ccccc23)N(C)C(=O)C(C)NC(=O)C(C)C1 (configuration not stated),Potency,[12],inactive
COC(=O)c1cc(O)cc(OC)c1Oc1cc(C)cc(O)c1C(=O)O,Potency,[12],inactive
COc1cc([C@@H]2c3cc4c(cc3C[C@H]3COC(=O)[C@@H]32)OCO4)cc(OC)c1O,Potency,[12],inactive
CON=C(C(=O)N[C@@H]1C(=O)N2C(C(=O)O)=C(CSC(=O)c3ccco3)CS[C@H]12)c1csc(N)n1,Potency,[12],inactive
same,Potency,[13],inactive
COC(/C(C)=C/C=C/C(C)=C/c1coc(C)n1)C(C)C1CC(O)C2(C)OC2C=CC(C)C2CC(CC(=O)O2)CC2OC2C(=O)O1 (configuration not stated),Potency,[12],inactive
same,Potency,[13],inactive
CN(C(=O)c1ccc(F)cc1C(F)(F)F)C1CCN(c2nnc(-c3ccnn3C)c3ccccc23)CC1,Potency,[12],inactive
CO[C@H]1O[C@@H]2O[C@@]3(C)CC[C@@H]4[C@@H](C)CC[C@@H]([C@H]1C)[C@@]24OO3,Potency,[12],inactive
same,Potency,[13],inactive
O=C1NC(=O)C(=Cc2ccc3c(c2)OC(F)(F)O3)S1,Potency,[12],inactive
same,Potency,[13],inactive
COc1cc2c(cc1OC)-c1c(OC)c(OC)c(OC)c3ccnc(c13)C2=O,Potency,[12],inactive
C/C=C1\NC(=O)[C@H](CC(N)=O)N(C)C(=O)C([C@@H](C)O)NC(=O)C(CCCc2ccc(OC)cc2)NC(=O)[C@H](C(C)C)NC(=O)/C(=C\C)NC(=O)[C@H](O)[C@@H](C[C@@H](O)CCCCCCC)NC(=O)[C@H](C)NC(=O)CN(C)C(=O)[C@H](CCC(N)=O)NC1=O (some centres not stated),Potency,[12],inactive
CCNC(=O)Nc1ccc2ncc(Nc3ccc(C)cc3)nc2n1,Potency,[12],inactive
same,Potency,[13],2.17 µM (active)
COc1ccc(C2CC(=O)c3c(O)cc(O)cc3O2)cc1O (configuration not stated),Potency,[12],inactive
same,Potency,[13],inactive
O=c1c(-c2ccc(O)cc2)coc2c(C3OC(CO)C(O)C(O)C3O)c(O)ccc12 (configuration not stated),Potency,[12],inactive
same,Potency,[13],inactive
COc1cc(/C=C/C(=O)c2ccc(O)cc2O)ccc1O,Potency,[12],inactive
same,Potency,[13],inactive
O=C1C=CC(O)(c2cc(=O)c3c(O)cc(O)cc3o2)C=C1,Potency,[12],17.8 µM (active)
CCCCCOC(=O)Nc1nc(=O)n([C@@H]2O[C@H](C)[C@@H](O)C2O)cc1F (some centres not stated),Potency,[12],inactive
same,Potency,[13],inactive
COc1ccnc2[nH]cc(C(=O)C(=O)N3CCN(C(=O)c4ccccc4)C[C@@H]3C)c12,Potency,[12],inactive
same,Potency,[13],inactive
O=C(/C=C/c1ccc(O)c(O)c1)c1ccc(O[C@@H]2O[C@H](CO)[C@@H](O)[C@H](O)[C@H]2O)c(O)c1O,Potency,[12],inactive
same,Potency,[13],inactive
CC[C@H]1OC(=O)[C@H](C)[C@@H](O[C@H]2C[C@@](C)(OC)[C@@H](O)[C@H](C)O2)[C@H](C)[C@@H](O[C@@H]2O[C@H](C)C[C@H](N(C)C)[C@@H]2O)[C@](C)(OC)C[C@@H](C)C(=O)[C@H](C)[C@@H](O)[C@]1(C)O,Potency,[12],inactive
Oc1ccc(C2CCN(c3ccnc4ccccc34)CC2)cc1O,Potency,[12],15.3 µM (active)
same,Potency,[13],6.85 µM (active)
